Test results reported in paper PMC4552634, “A New Set of Chemical Starting Points with Plasmodium falciparum Transmission-Blocking Potential for Antimalarial Drug Discovery” (PLoS ONE, 2015).
Screen size: about 13,000 compounds; about 3,200 (25%) showed an effect of 50% or more. The list shows a part of the results.

The compounds below were run on P. falciparum stage V gametocytes. Conditions: 48 h, 5 µM; inhibitor.
Parameters: BacTiter-Glo ATP luminescence viability of purified stage V gametocytes in 384-well plates, per cent inhibition versus DMSO

| Compound | % Inhibition [%] |
| --- | --- |
| CCCCNC(=O)c1cc(CNC2CCCCC2)ccc1-c1cccc(CNCc2ccc(-c3ccccc3)cc2)c1 [TCMDC-139614] | 92.13 |
| Cc1noc(C)c1-c1cccc(CNCc2ccc(-c3cccc(-c4nc5ccccc5[nH]4)c3)cc2)c1.O=C(O)C(F)(F)F [TCMDC-132565] | -39.99 |
| CCCCCCCN1CC[C@@H](CCCc2ccnc3ccc(OCCN4CCOCC4)cc23)[C@@H](CC)C1 [TCMDC-139815] | 43.2 |
| CCCCc1ccc(-c2nc(NC(=O)Nc3nc(-c4ccccc4)[nH]c3C(=O)OCC)c(C(=O)OCC)[nH]2)cc1 [TCMDC-138897] | -17.92 |
| CS(=O)(=O)c1ccc(CCNCc2ccc(-c3ccc(CN(C(=O)c4ccco4)C4CCN(Cc5ccccc5)CC4)cc3)nc2)cc1 [TCMDC-141510] | 87.45 |
| N#Cc1ccc2c(c1)CCN(CCC1CCC(NC(=O)/C=C/c3ccc(Cl)c(Cl)c3)CC1)CC2 (stereo not drawn) [TCMDC-139792] | -12.21 |
| c1ccc(-c2ccc3c(Nc4ccc5[nH]ncc5c4)ccnc3c2)nc1 [TCMDC-138199] | 108.3 |
| CCn1ncc2c(N3CCCC3=O)cc(C(=O)N[C@@H](Cc3ccccc3)[C@H](O)CNC(C)(C)c3cccc(OC)c3)cc21 [TCMDC-135063] | 45.35 |
| Cc1ccc2sc(N(CCCn3ccnc3)C(=O)c3ccco3)nc2c1C [TCMDC-124922] | 21.61 |
| Cc1[nH]c(C)c(-c2ccc(OCc3ccc(OC(F)(F)F)cc3)nc2)c(=O)c1Br [TCMDC-135254] | 45.17 |
| Cc1[nH]c2ccc([N+](=O)[O-])cc2c1C1=CCN(C)CC1 [TCMDC-139186] | -16.2 |
| CO/C(=C\C=C\c1cc2cc(Cl)c(Cl)cc2[nH]1)C(=O)NC1CC2CCC(C1)N2C (centres unmarked) [TCMDC-139038] | 73.28 |
| Cc1ccc(C)c(Cn2ccc3nc(N)nc(N)c32)c1 [TCMDC-137330] | 9.396 |
| O=C(NC1CCN(Cc2ccccc2)CC1)c1ccc(-c2nc3cc(F)c(F)cc3[nH]2)s1 [TCMDC-140452] | 7.821 |
| CC(CN(C)C)C(=O)Nc1ccc(-c2cccc(-c3nc4ccccc4[nH]3)c2)cc1 (centres unmarked) [TCMDC-137099] | -5.672 |
| Cc1cccc2[nH]c(-c3cccc(-c4cccc(NC(=O)c5cccnc5)c4)c3)nc12 [TCMDC-136927] | 36.77 |
| CC1(C)N=C(N)N=C(N)N1OCCSc1ccc(Cl)c(Cl)c1 [TCMDC-131704] | 5.969 |
| O=C(CCc1ccccc1)N[C@H](Cc1c[nH]c2ccccc12)C(=O)N1CCC(NCc2ccc3c(c2)Cc2ccccc2-3)CC1 [TCMDC-135353] | 27.37 |
| CC(=O)Nc1ccc(CN2CCN(C(c3ccc(F)cc3)c3ccc(F)cc3)CC2)cc1 [TCMDC-124045] | 16.43 |
| O=C(Nc1cccc(-c2cccc(-c3nc4ccccc4[nH]3)c2)c1)Nc1ccc2c(c1)OCO2 [TCMDC-133167] | 2.88 |
| CN(C)CCCN1CCN(C(=O)c2cccc(-c3noc(C(F)(F)F)n3)c2)CC1 [TCMDC-132384] | -19.31 |
| O=C(/C=C/c1cccc2c1OCO2)Nc1ccnc2ccncc12 [TCMDC-139845] | -12.08 |

| Compound | % Inhibition [%] |
| --- | --- |
| c1csc(-c2ccc3c(c2)CC(NCc2c[nH]c4cnccc24)C3)c1 (centres unmarked) [TCMDC-134833] | 42.25 |
| CC(C)(CNC(=O)[C@H]1CCCN1)c1nc(-c2ccc(Cl)c(O)c2)c(-c2ccncc2)[nH]1 [TCMDC-141060] | -63.79 |
| c1cncc(Oc2ccc(Nc3ccnc4cc(-c5cccc(CN6CCOCC6)c5)ccc34)cc2)c1 [TCMDC-138490] | -4.813 |
| O=C(/C=C/c1ccc(C(F)(F)F)cc1)NCCCCCN1CCCN(C(=O)Nc2cccc(Cl)c2)CC1 [TCMDC-136108] | -11.12 |
| FC(F)(F)c1ccc2[nH]c(-c3cccc(-c4cccc(CNCc5cnn(-c6ccccc6)n5)c4)c3)nc2c1.O=C(O)C(F)(F)F [TCMDC-132966] | -44.07 |
| Cc1ccoc1C(=O)Nc1cccc(-c2cccc(-c3nc4c(C)cccc4[nH]3)c2)c1 [TCMDC-136836] | 81.69 |
| CC(Oc1ccc(Cl)cc1)C(=O)NCCC1CCN(CCCCCNC(=O)/C=C/c2ccc(Cl)c(Cl)c2)CC1 (centres unmarked) [TCMDC-140003] | 96.79 |
| COc1ccc(-c2cccc(CNCc3ccc(F)cc3)c2)cc1S(=O)(=O)NCCN1CCCC1 [TCMDC-132408] | 73.1 |
| CNC(=O)Cc1ccc(C(=O)Nc2cccc(-c3csc(-c4nc5ccccc5[nH]4)c3)c2)cc1 [TCMDC-132395] | -10.74 |
| CC(C)(C)C(Cn1ccnc1)NCc1cn[nH]c1-c1ccc(-c2ccccc2)cc1 (centres unmarked) [TCMDC-124639] | 18.54 |
| Nc1ccc(-c2nc3ccc(Oc4ccc5nc(-c6ccc(N)cc6)[nH]c5c4)cc3[nH]2)cc1 [TCMDC-125791] | -25 |
| CS(=O)(=O)N(c1ccccc1)c1cc(C(=O)N[C@@H](Cc2ccccc2)[C@H](O)CNC2CC2)cc(N2CCCC2=O)c1 [TCMDC-138891] | 19.46 |
| O=C(Cc1ccc(-n2cnnn2)cc1)N(Cc1cncn1Cc1cccc(C(F)(F)F)c1)CC1CC1 [TCMDC-132461] | 5.053 |
| Cc1cccc2[nH]c(-c3ccc(-c4ccc(CN5CCN(C6CCN(C)CC6)CC5)cc4)cc3)nc12 [TCMDC-133865] | 83.09 |
| C=CC(=O)Nc1ccc(Cl)cc1C(O)c1ccccc1 (stereo not drawn) [TCMDC-131787] | 1.536 |
| FC(F)(F)c1cc(Nc2ccc(Oc3ccccc3)cc2)c2cc(-c3ccncc3)ccc2n1 [TCMDC-138549] | -36.95 |
| CN1CCCC(OC(=O)c2ccccc2)C1 (centres unmarked) [TCMDC-125511] | 3.276 |
| Cc1cc(NC(=O)NCCN2CCC(NC(=O)c3ccc(F)cc3)CC2)c2ccccc2n1 [TCMDC-136173] | 91.01 |
| O=C(Nc1ccc(C(F)(F)F)cc1)c1ccc(S(=O)(=O)NC2CCN(CC3CCCCC3)C2)cc1 (stereo not drawn) [TCMDC-133674] | -14.42 |
| CN1CCN(CC(=O)Nc2ccc(-c3ccc(-c4nc5ccccc5[nH]4)s3)cc2)CC1 [TCMDC-136971] | -13.63 |
| Cc1ccc(NC(=O)c2cccc(N3CCN(c4ccncc4)CC3)c2)cc1F [TCMDC-135124] | -11.57 |
| COc1ccc(CCN(C)CCOc2ccc(NC(=O)c3cc(SC)cc4c(=O)c5ccccc5[nH]c34)cc2)cc1OC [TCMDC-131957] | 24.55 |

| Compound | % Inhibition [%] |
| --- | --- |
| COc1ccc(C2CC(=O)C3=C(C2)NC(C)=C(C(=O)OC(C)C)C3c2cccc(O)c2)cc1OC (centres unmarked) [TCMDC-125636] | 49.05 |
| CCc1cn(CCCOC)c2ccc(C(=O)N[C@@H](Cc3ccccc3)[C@H](O)CNCc3cccc(C(F)(F)F)c3)cc12 [TCMDC-135241] | 4.563 |
| O=C(Nc1cccc(F)c1)N(Cc1ccc(-c2ccc(CN3CCNCC3)cc2)cc1)C1CCN(Cc2ccccc2)CC1 [TCMDC-139654] | 96.89 |
| Cc1nc(C)c(CC(=O)Nc2cccc(-c3cccc(-c4nc5c(C)cccc5[nH]4)c3)c2)s1 [TCMDC-136997] | 6.613 |
| CC1CN(Cc2cccc(-c3ccc(-c4nc5ccccc5[nH]4)cc3)c2)CC(C)O1.O=C(O)C(F)(F)F (centres unmarked) [TCMDC-133816] | -91.64 |
| Cn1c(Nc2cc(C(C)(C)C)on2)nc2cc(Nc3ccnc(Nc4ccc(CS(C)(=O)=O)cc4)n3)ccc21 [TCMDC-141890] | 82.06 |
| CC(C)CCN(Cc1cncn1Cc1cccc(C(F)(F)F)c1)C(=O)c1ccccc1C#N [TCMDC-132457] | 14.87 |
| COc1ccc(NC(=O)c2ccc(NC(=O)c3ccc(Cl)cc3)cc2)cc1N1CCN(C)CC1 [TCMDC-138188] | 5.64 |
| COc1cccc(C(=O)Nc2ccc(S(=O)(=O)c3cc4c(cc3OC)CCN(C)CC4)cc2)c1 [TCMDC-133790] | 79.19 |
| CCC(CC)C(CC(=O)NC(C)(C)CCc1ccccc1OC)Nc1ccc(C#N)c2ccccc12 (centres unmarked) [TCMDC-132308] | 3.423 |
| COC(=O)c1cccc(CNCc2ccc(-c3ccc(-c4nc5cc(C(F)(F)F)ccc5[nH]4)s3)cc2)c1.O=C(O)C(F)(F)F [TCMDC-132958] | -50.86 |
| COc1cc2nc(N3CCN(C(=O)c4ccc(N(C(=O)OC(C)(C)C)C(=O)OC(C)(C)C)cc4)CC3)nc(N)c2cc1OC [TCMDC-131899] | 9.334 |
| COc1ccccc1-c1ccc2nnc(SCC(=O)Nc3ccc4c(c3)OCCO4)n2n1 [TCMDC-124319] | 10.92 |
| CC(Cc1ccc(Cl)cc1)Nc1nc(NC2CCCC2)nc(N2CCC(C#N)(c3ccccc3)CC2)n1 (centres unmarked) [TCMDC-139928] | -79.71 |
| CCOC(=O)c1ccc(NC(=O)Nc2cccc(-c3cccc(-c4nc5ccc(F)cc5[nH]4)c3)c2)cc1 [TCMDC-133268] | -1.066 |
| O=C(Nc1cccc(CN2CCCN(Cc3cccc(O)c3)CC2)c1)c1ccc(-c2ccccc2)cc1 [TCMDC-141848] | 31.74 |
| CN(C)c1ccc(Br)c(Br)c1 [TCMDC-137228] | -4.164 |
| O=C(C=Cc1ccc(Cl)c(Cl)c1)NC1CCN(CCc2ccccc2)CC1 [TCMDC-134274] | 3.334 |
| O=C(Nc1cc(C(F)(F)F)cc(C(F)(F)F)c1)Nc1cc(C(F)(F)F)cc(C(F)(F)F)c1 [TCMDC-123956] | -66.5 |
| CCCCCCCN1CCC(CC(=O)Nc2ccnc3ccc(OC)cc23)C(CC)C1 (stereo not drawn) [TCMDC-139299] | -28.07 |
| CCN(CC)CCN(Cc1ccc(-c2ccc(C(F)(F)F)cc2)cc1)C(=O)Cn1c(CCc2cccc(F)c2F)cc(=O)c2c1CCCC2 [TCMDC-141327] | 62.98 |
